# Data published in PubChem BioAssay (EPA / NIEHS).
# Calls of active or inactive are those of the source. How the source made its calls: active means hit-call score of the fitted dose curve at least 0.9, where 1 is the maximum; inactive means score below 0.9.
# Experiment: ATG_MRE_CIS: Attagene CIS-FACTORIAL HepG2 Assay for human Metal Responsive Element (MRE) (AID 2282954)
# Conditions: HepG2 MRE cis-reporter transcription, Attagene multiplex; actives raise or lower the signal
# Experimental: ATG_CIS is a cell-based, multiplexed-readout assay that uses HepG2, a human liver cell line, with measurements taken at 24 hours after chemical dosing in a 24-well plate.ATG_MRE_CIS is one of 52 assay component(s) measured or calculated from the ATG_CIS assay. It is designed to make measurements of mRNA induction, a form of inducible reporter, as detected with fluorescence intensity signals by Reverse transcription polymerase chain reaction (RT-PCR) and Capillary electrophoresis technology.Data from the assay component ATG_MRE_CIS was analyzed into 1 assay endpoint. This assay endpoint, ATG_MRE_CIS, was analyzed with bidirectional fitting relative to DMSO as the negative control and baseline of activity. Using a type of inducible reporter, measures of mRNA for gain or loss-of-signal activity can be used to understand the reporter gene at the transcription factor-level as they relate to the gene MTF1. Furthermore, this assay endpoint can be referred to as a primary readout, because this assay has produced multiple assay endpoints where this one serves a reporter gene function. To generalize the intended target to other relatable targets, this assay endpoint is annotated to the dna binding intended target family, where the subfamily is zinc finger.
# Human liver HepG2 cells are transiently transfected with multiple reporter transcription units (MRTUs) in 6-well plates using FuGene 6 reagent (Roche; 3 ml FuGene/1 mg DNA). The MRTU constructs are regulated by a cis-regulating element (promoter). […] A major difference between the CIS and TRANS system is that in CIS activities of endogenous TFs are measured, whereas the TRANS assay evaluates changes in activities of exogenous, chimeric NR-Gal4 proteins. […] At the end of 24 hour incubation, total RNA was isolated using TriZol reagent (Invitrogen). The isolated RNA is then reverse-transcribed using oligo(dT) primer and Mo-MLV reverse transcriptase (Invitrogen) with DNAse I (Ambion) treatment for 30 min. The one-tenth of the produced cDNA was amplified by PCR using Taq DNA polymerase (Invitrogen) and two reporter sequence-specific primers. The PCR products were fluorescently labeled by primer extension with 6-arboxyfluorescein (6-FAM) 5'-labeled reporter sequence-specific primer (2 min at 95 C, 20 s at 68 C and 10 min at 72 C) and these products were digested with 5U of HpaI (New England Biolabs) for 2h at 37 C. The fragments were purified using Qiaquick PCR columns (Qiagen), analyzed on an ABI 3130xL genetic analyzer (Applied Biosystems) with peak positions identified by using a set of X-rhodamine (ROX)-labeled MapMarker1000 molecular weight standards (BioVentures). The raw capillary electrophoresis data was processed using Attagraph software (Attagene).
SMILES,outcome,AC50
CCc1cccc(C)c1N,inactive,–
CC(C)CC(=O)OCc1ccccc1,inactive,–
Nc1ccnc(=O)[nH]1,inactive,–
CCCCCCCCCC(C)=O,inactive,–
C=CCCCCCCCCC=O,inactive,–
C=CC(=O)OCCCCCCCC(C)C,inactive,–
CCC[Si](OC)(OC)OC,inactive,–
CC(=O)CCC1=C(C)CCCC1(C)C,inactive,–
CCC(C)(O)CCCC(C)C (stereo not given),inactive,–
CC(C)(C)C1CCC(=O)CC1,inactive,–
c1ccc2cnccc2c1,inactive,–
C=C(C)OC(C)=O,inactive,–
CCCCCC(=O)OCC,inactive,–
CCCCCCCCCCCC(=O)OCC,inactive,–
C=CCNCC=C,inactive,–
COc1ccc(C(=O)/C(Br)=C\C(=O)O)cc1,–,55.5 µM (active)
CO[Si](CCCS)(OC)OC,inactive,–
O=C1CCCN1C1CCCCC1,inactive,–
CCC(=O)C1CC(C(C)C)CC=C1C (stereo not given),inactive,–
Cc1ccc(C)c(OCCCC(C)(C)C(=O)O)c1,inactive,–

SMILES,outcome,AC50
C=CCCCCCCCCOC(C)=O,inactive,–
NC(=O)Nc1ccccc1,inactive,–
CCCCOC(=O)C(C)CC (stereo not given),inactive,–
COC(OC)(C(=O)c1ccccc1)c1ccccc1,–,43.5 µM (active)
O=C(Nc1ccccc1)c1cc(Cl)ccc1O,–,23.9 µM (active)
O=C(OCCc1ccccc1)c1ccccc1,inactive,–
CC(C)C(=O)OCCOc1ccccc1,inactive,–
CC1=CCC2CC1C2(C)C (stereo not given),inactive,–
Nc1ccc(C(=O)OCCCOC(=O)c2ccc(N)cc2)cc1,inactive,–
O=C(Oc1ccccc1)c1ccccc1O,inactive,–
CC1(C)[C@@H]2CC[C@@]1(C)C(=O)C2,inactive,–
CCCCC(=O)O,inactive,–
CCOC(=O)c1ccccc1C,inactive,–
CCOC(=O)OC(=O)OCC,inactive,–
CC=CC(=O)OCC(C)C,inactive,–
CC(CC=O)CC(C)(C)C (stereo not given),inactive,–
CCN(CC)c1cccc(C)c1,inactive,–
CC1(C)C(=O)N(CO)C(=O)N1CO,inactive,–
C=Cc1cccc(C)c1,inactive,–
[Cl][Eu]([Cl])[Cl],inactive,–
